We go through 34 molecules from PubChem BioAssay (NCI).

Compounds without any hit were thinned out: in the full panel of roughly 83,000, 20% have a hit.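 Growth was measured after 48 h exposure to one concentration of compound in 96-well plates. Values under 10 count as active.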 The source made the active and inactive calls.

For this assay, the system named is MDA-MB-435 melanoma. The assay can be described thus: NCI-60 one-dose screen, 48 h (100 = growth as untreated, 0 = no growth, -100 = all killed). The note with it: 10 µM unless noted.
For `N#C/C(=C\c1ccc(-c2ccc(Cl)cc2)o1)C(=O)Nc1ncc(Cc2ccc(Br)cc2)s1`, the growth is 11.3% (inactive).
`O=C(COc1ccc(/C=C2\C(=O)Nc3ccc(Cl)cc32)cc1)Nc1ccc(Cl)cc1`: the growth is 55.6% (inactive).
For `CC(O)c1cccc(/C(N)=N/C(N)=N/c2nc3ccccc3s2)c1` (centres undefined), the growth is 98% (inactive).
Then `O=C(CN1CCN(c2cc(=O)[nH]c3ccc(F)cc23)CC1)N(c1ccccc1)c1ccccc1`, with 102% (inactive); and `Cn1c(SCC(=O)c2ccc(Br)cc2)nc2ccccc2c1=O`, with 103% (inactive); and `NC(N)=NS(=O)(=O)c1ccc(N=Nc2c(N)nn(-c3ccc([N+](=O)[O-])cc3[N+](=O)[O-])c2N)cc1`, with 103% (inactive).
The figure for `Cc1cc2nc3c4cc(C#N)ccc4n(CCN(C)C)c3nc2cc1C` is -27.4% (active).
Then `O=C(CCCCCCN1CC(=O)N2[C@@H](c3cccs3)c3[nH]c4ccccc4c3C[C@H]2C1=O)NO`, with 80.8% (inactive); and `O=C(CSc1nc2ccccc2c(=O)n1CCc1ccccc1)Nc1ccc(S(=O)(=O)Nc2ccc(Cl)nn2)cc1`, with 99.8% (inactive).
Regarding `CC1=C(C)C(=O)C(Nc2ccc(C)c(C)c2)=C(Br)C1=O`, the growth was 103% (inactive).
Turning to `COc1cc(/C=C2/C(=O)Nc3ccc(Cl)cc32)ccc1OCc1ccc(Cl)cc1`, the growth is 91.3% (inactive).
For `Cc1ccc2c(n1)C(=O)C(Cl)=C(Nc1ccc(C(C)C)cc1)C2=O`, the growth was -81.2% (active).
Then `CN1CCN(c2ccc(Nc3nc(NCCNS(=O)(=O)c4ccccc4)c4sccc4n3)cc2)CC1`, with 105% (inactive); and `CNC(=O)c1cc(N2CCc3cc(NC(=O)Nc4ccc(N5CCN(C)CC5)c(C(F)(F)F)c4)ccc32)ccn1`, with 82.3% (inactive).
The figure for `C=C(C)[C@@H]1CC[C@]2(COCCCNCCCN)CC[C@]3(C)[C@H](CC[C@@H]4[C@@]5(C)CC[C@H](O)C(C)(C)[C@@H]5CC[C@]43C)[C@@H]12` is -95.8% (active); for `CN1CCN(Cc2ccc(NC(=O)c3cncc(C#Cc4cnc5ccc(OCC6COC6)nn45)c3)cc2C(F)(F)F)CC1` it is -92.3% (active).
The figure for `CCN(CC)S(=O)(=O)c1ccc(-c2nc(C(Cl)Cl)nc3cc(-c4ccc(F)cc4)nn23)cc1` is 25.6% (inactive); for `O=C(COc1ccc(/C=C2\C(=O)Nc3ccc(F)cc32)cc1)Nc1ccccc1` it is 98.6% (inactive); for `CN1CCN(c2ccc(Nc3nc(NCCCNS(=O)(=O)c4ccc(F)cc4)c4sccc4n3)cc2)CC1` it is 47.3% (inactive).
In the case of `C#CCOc1cccc(-c2nc(N)nc(Nc3ccccc3SSc3ccccc3Nc3nc(N)nc(-c4cccc(OCC#C)c4)n3)n2)c1`, the growth is 72.7% (inactive).
As for `O=C(CSc1nnc(-c2ccc(Cl)cc2)n1-c1ccccc1)Nc1ccc(Cl)cc1`, the growth was 42.3% (inactive).
Then `NC(=O)n1c(=O)n(-c2cccc(C(F)(F)F)c2)c(=O)c2cc(-c3ccc(F)cc3F)ccc21`, with 0.406% (active).
On to `C#CCOc1ccc(/C=N/Nc2nc(-c3ccc(OC)cc3)cs2)cc1`, for which the growth was 79.3% (inactive).
The figure for `CCOC(=O)c1c(NC(=O)c2cccc(C(F)(F)F)c2)sc2c3c(ccc12)OCN(C)C3` is -55.5% (active); for `CN1CCN(Cc2ccc(NC(=O)c3cncc(C#Cc4cnc5ccc(OCCCS(C)(=O)=O)nn45)c3)cc2C(F)(F)F)CC1` it is -22.7% (active); for `CCOC(=O)c1c(NCC(=O)Nc2cccc([N+](=O)[O-])c2)sc(C(C)=O)c1C` it is -26% (active).
With `N#Cc1c(-c2cccs2)cc(-c2cnccn2)nc1SCC(=O)N/N=C/c1ccccc1`, the growth is 23.6% (inactive).
The figure for `CN1CCN(Cc2ccc(NC(=O)c3cncc(C#Cc4cnc5ccc(O[C@@H]6CCOC6)nn45)c3)cc2C(F)(F)F)CC1` is -97.6% (active).
The figure for `O=C(CCCCCCNC(=O)c1csc(Br)n1)NO` is 12% (inactive).
Then `O=C(NCCNc1cc(-c2cn(-c3ccccc3)nc2-c2cccc(O)c2)ccn1)Nc1cc(C(F)(F)F)cc(C(F)(F)F)c1`, with 98.4% (inactive); and `COC(=O)c1ccc(NC2=C(Cl)C(=O)c3nc(C)ccc3C2=O)cc1`, with 60.6% (inactive).
With `CCOP(=O)(OCC)OC[C@]12CCC(C)(C)C[C@H]1C1=CC[C@@H]3[C@@]4(C)CC[C@H](OP(=O)(OCC)OCC)C(C)(C)[C@@H]4CC[C@@]3(C)[C@]1(C)CC2`, the growth was 62.1% (inactive).
`C/C(=N/N)c1nnn(-c2ccc(Br)cc2)c1C`: the growth was 102% (inactive).
The figure for `O=C(N/N=C\c1ccc(F)cc1)c1ccc2nc(-c3ccc(Br)cc3)[nH]c2c1` is 40.7% (inactive).
